The supplement of paper PMC9942566
± gives the standard deviation of the averaged measurements.

The compounds below were run on Serratia marcescens K904 PosmB-luxCDABE reporter (pMQ747) (assay: PosmB-lux reporter fold induction (RLU/OD600 relative to no-compound control), highest over Biolog concentrations; higher = stronger Rcs reporter activation). Settings: wild type K904; 4 h.
Procedure: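 Serratia marcescens K904 (wild type) or its isogenic ΔrcsB mutant, carrying the Rcs-dependent PosmB-luxCDABE reporter plasmid pMQ747, was grown in LB at OD600 0.1 in Biolog Phenotype MicroArray plates PM11-20 for 4 h at 30-32°C. Each compound is present at 3-4 proprietary concentrations (not stated); per the Fig. S1 legend the value given is the highest fold over those wells. Three independent trials.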

Compound	PosmB-lux reporter fold induction
[Cl][Cu][Cl] [Cupric chloride] (Biolog plate: PM13, well positions: H1-4)	1.13 ± 0.12
[Cl-].[Cs+] [Cesium chloride] (Biolog plate: PM13, well positions: F1-4)	1.41 ± 0.16
CC1COc2c(N3CCN(C)CC3)c(F)cc3c(=O)c(C(=O)O)cn1c23 (stereo not given) [Ofloxacin] (Biolog plate: PM11, well positions: H9-12)	1.25 ± 0.35
COc1ccc(C[C@H](N)C(=O)N[C@H]2[C@@H](O)[C@H](n3cnc4c(N(C)C)ncnc43)O[C@@H]2CO)cc1 [Puromycin] (Biolog plate: PM15, well positions: F9-12)	1.9 ± 0.2
C[C@@H]1O[C@@H]1P(=O)(O)O [Phosphomycin] (Biolog plate: PM16, well positions: A5-8)	0.962 ± 0.25
Nc1ncn([C@@H]2O[C@H](CO)[C@@H](O)[C@H]2O)c(=O)n1 [5-azacytidine] (Biolog plate: PM16, well positions: E5-8)	1.15 ± 0.41
CC(=O)OCC1=C(C(=O)O)N2C(=O)[C@@H](NC(=O)Cc3cccs3)[C@H]2SC1 [Cephalothin] (Biolog plate: PM11, well positions: H1-4)	1.36 ± 0.043
CCN(CC)CC(=O)Nc1c(C)cccc1C [lidocaine] (Biolog plate: PM18, well positions: D9-12)	1.37 ± 0.17
O=c1c(O)c(-c2cc(O)c(O)c(O)c2)oc2cc(O)cc(O)c12 [myricetin] (Biolog plate: PM18, well positions: G9-12)	1.05 ± 0.13
O=C(O)/C=C/c1ccccc1 [cinnamic acid] (Biolog plate: PM19, well positions: C9-12)	9.92 ± 5.1
NC[C@H]1O[C@H](O[C@H]2[C@H](O)[C@@H](O[C@H]3O[C@H](CO)[C@@H](O)[C@H](N)[C@H]3O)[C@H](N)C[C@@H]2N)[C@H](N)C[C@@H]1O [Tobramycin] (Biolog plate: PM12, well positions: F1-4)	1.6 ± 0.2
CC(C)(C)CC(C)(C)c1ccc(OCCOCC[N+](C)(C)Cc2ccccc2)cc1 [Benzethonium chloride] (Biolog plate: PM12, well positions: E9-12)	2.27 ± 0.38
CO/N=C(\C(=O)N[C@@H]1C(=O)N2C(C(=O)O)=C(COC(N)=O)CS[C@H]12)c1ccco1 [Cefuroxime] (Biolog plate: PM13, well positions: D1-4)	1.85 ± 0.24
CO[C@@H]1[C@@H](OC(N)=O)[C@@H](O)[C@H](Oc2ccc3c(O)c(NC(=O)c4ccc(O)c(CC=C(C)C)c4)c(=O)oc3c2C)OC1(C)C [Novobiocin] (Biolog plate: PM12, well positions: D9-12)	4.98 ± 0.98
CO[C@@H]1[C@@H](O[C@@H]2O[C@H](C)[C@@H](O[C@H]3C[C@@](C)(O)[C@@H](OC(=O)CC(C)C)[C@H](C)O3)[C@H](N(C)C)[C@H]2O)[C@@H](CC=O)C[C@@H](C)[C@@H](O)/C=C/C=C/C[C@@H](C)OC(=O)C[C@H]1OC(C)=O [josamycin] (Biolog plate: PM19, well positions: A2-4)	1.27 ± 0.74
CC(CN1c2ccccc2Sc2ccccc21)N(C)C (stereo not given) [Promethazine] (Biolog plate: PM14, well positions: H5-8)	4.68 ± 1.8
Cn1nnnc1SCC1=C(C(=O)O)N2C(=O)[C@@H](NC(=O)[C@H](OC=O)c3ccccc3)[C@H]2SC1 [cefamandole nafate] (Biolog plate: PM17, well positions: G5-8)	1.96 ± 0.53
CCCCCCCCCCCC[N+](C)(C)C [Dodecyltrimethyl ammonium bromide] (Biolog plate: PM12, well positions: H9-12)	2.03 ± 0.22
CC(=O)O[C@H]1C[C@@]2(C)[C@@H](C[C@@H](O)[C@H]3[C@@]4(C)CC[C@@H](O)[C@@H](C)[C@@H]4CC[C@@]32C)/C1=C(\CCC=C(C)C)C(=O)O [Fusidic acid] (Biolog plate: PM15, well positions: C5-8)	1.01 ± 0.48
CCN(CC)CCOC(=O)c1ccc(N)cc1 [Procaine] (Biolog plate: PM15, well positions: A2-4)	1.21 ± 0.28

Compound	PosmB-lux reporter fold induction
CCn1cc(C(=O)O)c(=O)c2cc(F)c(N3CCNCC3)nc21 [Enoxacin] (Biolog plate: PM11, well positions: E5-8)	2.1 ± 0.62
COc1cc(NS(=O)(=O)c2ccc(N)cc2)ncn1 [sulfamono-methoxine] (Biolog plate: PM17, well positions: C9-12)	1.35 ± 0.34
OC(CCN1CCCCC1)(c1ccccc1)c1ccccc1 [pridinol] (Biolog plate: PM20, well positions: F9-12)	2.86 ± 0.61
N[C@H](CO)C(=O)O [D-serine] (Biolog plate: PM17, well positions: A2-4)	2.39 ± 1.2
CO[C@@]1(NC(=O)C(C(=O)O)c2ccc(O)cc2)C(=O)N2C(C(=O)O)=C(CSc3nnnn3C)CO[C@@H]21 (stereo not given in full) [Moxalactam] (Biolog plate: PM13, well positions: H5-8)	1.69 ± 0.24
O=C(OC[C@H]1O[C@@H](OC(=O)c2cc(O)c(O)c(OC(=O)c3cc(O)c(O)c(O)c3)c2)[C@H](OC(=O)c2cc(O)c(O)c(OC(=O)c3cc(O)c(O)c(O)c3)c2)[C@@H](OC(=O)c2cc(O)c(O)c(OC(=O)c3cc(O)c(O)c(O)c3)c2)[C@@H]1OC(=O)c1cc(O)c(O)c(OC(=O)c2cc(O)c(O)c(O)c2)c1)c1cc(O)c(O)c(OC(=O)c2cc(O)c(O)c(O)c2)c1 [tannic acid] (Biolog plate: PM17, well positions: F9-12)	1.5 ± 0.49
Cc1onc(-c2ccccc2Cl)c1C(=O)N[C@@H]1C(=O)N2[C@@H]1SC(C)(C)[C@@H]2C(=O)O [Cloxacillin] (Biolog plate: PM11, well positions: B5-8)	2.22 ± 0.62
CN(C)[C@@H]1C(O)=C(C(N)=O)C(=O)[C@@]2(O)C(O)=C3C(=O)c4c(O)cccc4[C@@](C)(O)[C@H]3C[C@@H]12 [Tetracycline] (Biolog plate: PM12, well positions: A5-8)	1.53 ± 0.2
CCCCC(CC)CNC(=N)NC(=N)NCCCCCCNC(=N)NC(=N)NCC(CC)CCCC (stereo not given) [Alexidine] (Biolog plate: PM15, well positions: E1-4)	2.48 ± 0.99
O=C(O)c1cc(O)c(O)c(O)c1 [gallic acid] (Biolog plate: PM19, well positions: A5-8)	1.46 ± 0.28
CN[C@@H]1[C@H](O[C@H]2[C@H](O[C@H]3[C@H](O)[C@@H](O)[C@H](N=C(N)N)[C@@H](O)[C@@H]3N=C(N)N)O[C@@H](C)[C@]2(O)C=O)O[C@@H](CO)[C@H](O)[C@H]1O [streptomycin] (Biolog plate: PM16, well positions: E1-4)	0.916 ± 0.16
OCC(O)CS (stereo not given) [thioglycerol] (Biolog plate: PM19, well positions: H5-8)	1.22 ± 0.31
NC[C@@H]1O[C@H](O[C@H]2[C@@H](O)[C@H](O[C@@H]3[C@@H](O)[C@H](N)C[C@H](N)[C@H]3O[C@H]3O[C@H](CO)[C@@H](O)[C@H](O)[C@H]3N)O[C@@H]2CO)[C@H](N)[C@@H](O)[C@@H]1O [Paromomycin] (Biolog plate: PM12, well positions: C1-4)	1.63 ± 0.1
CC(Oc1ccccc1)C(=O)N[C@@H]1C(=O)N2[C@@H]1SC(C)(C)[C@@H]2C(=O)O (stereo not given in full) [phenethicillin] (Biolog plate: PM19, well positions: F1-4)	86 ± 19
CCOc1ccc2ccccc2c1C(=O)N[C@@H]1C(=O)N2[C@@H]1SC(C)(C)[C@@H]2C(=O)O [Nafcillin] (Biolog plate: PM11, well positions: D9-12)	2.29 ± 0.21
CO[C@H]1/C=C/O[C@@]2(C)Oc3c(C)c(O)c4c(O)c(c(/C=N/N5CCN(C)CC5)c(O)c4c3C2=O)NC(=O)/C(C)=C\C=C\[C@H](C)[C@H](O)[C@@H](C)[C@@H](O)[C@@H](C)[C@H](OC(C)=O)[C@@H]1C [Rifampicin] (Biolog plate: PM12, well positions: H5-8)	4.01 ± 0.98
O=c1ccc2ccc(O)cc2o1 [umbelliferone] (Biolog plate: PM19, well positions: C5-8)	1.07 ± 0.18
CN[C@@H]1[C@@H](O)[C@@H](O[C@@H]2[C@@H](O)[C@H](O[C@H]3OC(CN)=CC[C@H]3N)[C@@H](N)C[C@H]2N)OC[C@]1(C)O [Sisomicin] (Biolog plate: PM12, well positions: D1-4)	1.55 ± 0.14
NC[C@@H]1O[C@H](O[C@H]2[C@@H](O)[C@H](O[C@@H]3[C@@H](O)[C@H](N)C[C@H](N)[C@H]3O[C@H]3O[C@H](CN)[C@@H](O)[C@H](O)[C@H]3N)O[C@@H]2CO)[C@H](N)[C@@H](O)[C@@H]1O [Neomycin] (Biolog plate: PM11, well positions: F9-12)	1.51 ± 0.15
O.O=S(=O)([O-])[O-].O=S(=O)([O-])[O-].O=S(=O)([O-])[O-].[Al+3].[Al+3] [aluminum sulfate] (Biolog plate: PM16, well positions: F9-12)	1.33 ± 0.3
